According to PubChem BioAssay (NCATS):
Records with an inconclusive call do not appear. Calls of active or inactive are those of the source. The call rests on the fitted dose curve; in most records, active means well fitted curve in the direction sought with a large enough effect; inconclusive means small, poorly fitted or top-dose-only effect, or another doubt; inactive means no such curve, though single readings can be large; an effect the other way counts as inactive or inconclusive.

Assays:
[1] = Quantitative High-Throughput drug screen in 47 multiple myeloma cell lines against the NCATS MIPE library collection: EJM_DSMZ cell viability assay (AID 1918926; further: nearly all actives have a fitted effect of over 30% in size; further: potency means the concentration at half of the fitted maximal effect)
In short: (§1)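 Relative luminescence from CellTiter-Glo served as the viability signal, referenced to DMSO-treated (100%) and cell-free medium (0%) controls. Treatment lasted 48 hours at 37C with 500 cells per well.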

[2] = Quantitative High-Throughput drug screen in 47 multiple myeloma cell lines against the NCATS MIPE library collection: ARP1_JJKsccF8 cell viability assay (AID 1918928; further: nearly all actives have a fitted effect of over 40% in size; further: potency means the concentration at half of the fitted maximal effect)
In short: (§2)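 Cell viability inhibition in this qHTS is measured via ATP content (CellTiter-Glo) after 48 h drug exposure at 37 °C. Wells hold 500 cells; DMSO-treated wells define 100% and medium-only wells 0%.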

[3] = Quantitative High-Throughput drug screen in 47 multiple myeloma cell lines against the NCATS MIPE library collection: ARD_JJKsccE7 cell viability assay (AID 1918929; further: potency means the concentration at half of the fitted maximal effect)
In short: as §1

[4] = Quantitative High-Throughput drug screen in 47 multiple myeloma cell lines against the NCATS MIPE library collection: Karpas620_DSMZ cell viability assay (AID 1918959); further: nearly all actives have a fitted effect of over 30% in size; further: potency means the concentration at half of the fitted maximal effect
In short: (§3)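 qHTS of the MIPE 4.0 collection: 500 myeloma cells/well, 48 h drug exposure at 37C in 5% CO2, then CellTiter-Glo for 5 min at room temperature before luminescence reading.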

[5] = Quantitative High-Throughput drug screen in 47 multiple myeloma cell lines against the NCATS MIPE library collection: Karpas417_ECACC cell viability assay (AID 1918961); settings: Karpas417 myeloma viability, CellTiter-Glo ATP luminescence, 48 h; viability (% of DMSO): at 45.8 µM (top of the series); further: potency means the concentration at half of the fitted maximal effect
In short: (§4)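 Luminescent ATP measurement with CellTiter-Glo gives viability, scaled between DMSO-only wells (100%) and media-only wells (0%). Cells, 500 per well, faced library compounds for 48 hours at 37C.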

[6] = Quantitative High-Throughput drug screen in 47 multiple myeloma cell lines against the NCATS MIPE library collection: KHM11_PLB cell viability assay (AID 1918962); further: nearly all actives have a fitted effect of over 35% in size; further: potency means the concentration at half of the fitted maximal effect
In short: as §3

[7] = Quantitative High-Throughput drug screen in 47 multiple myeloma cell lines against the NCATS MIPE library collection: JIM1_ECACC cell viability assay (AID 1918964; further: potency means the concentration at half of the fitted maximal effect)
In short: as §1

[8] = Quantitative High-Throughput drug screen in 47 multiple myeloma cell lines against the NCATS MIPE library collection: INA6_PLB cell viability assay (AID 1918965; further: nearly all actives have a fitted effect of over 55% in size; further: potency means the concentration at half of the fitted maximal effect)
In short: as §4

[9] = Quantitative High-Throughput drug screen in 47 multiple myeloma cell lines against the NCATS MIPE library collection: JJN3_DSMZ cell viability assay (AID 1918966; further: nearly all actives have a fitted effect of over 50% in size; further: potency means the concentration at half of the fitted maximal effect)
In short: as §1

[10] = Quantitative High-Throughput drug screen in 47 multiple myeloma cell lines against the NCATS MIPE library collection: H1112_PLB cell viability assay (AID 1918967; further: nearly all actives have a fitted effect of over 30% in size; further: potency means the concentration at half of the fitted maximal effect)
In short: as §1

[11] = Quantitative High-Throughput drug screen in 47 multiple myeloma cell lines against the NCATS MIPE library collection: Karpas25_ECACC cell viability assay (AID 1918968; further: nearly all actives have a fitted effect of over 35% in size; further: potency means the concentration at half of the fitted maximal effect)
In short: as §1

[12] = Quantitative High-Throughput drug screen in 47 multiple myeloma cell lines against the NCATS MIPE library collection: KMS27_JCRB cell viability assay (AID 1918970); further: nearly all actives have a fitted effect of over 30% in size; further: potency means the concentration at half of the fitted maximal effect
In short: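 ATP-based viability (CellTiter-Glo luminescence) is measured in cells treated 48 h with approved and investigational drugs at 37 °C. Controls are DMSO-only wells for full viability and media-only wells for none.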

[13] = Quantitative High-Throughput drug screen in 47 multiple myeloma cell lines against the NCATS MIPE library collection: KMS12BM_JCRB cell viability assay (AID 1918971); further: nearly all actives have a fitted effect of over 35% in size; further: potency means the concentration at half of the fitted maximal effect
In short: (§5)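 Myeloma cell lines, 500 cells per well, exposed to MIPE 4.0 library compounds for 48 h at 37C, 5% CO2. Viability from ATP by CellTiter-Glo luminescence; normalised to DMSO (100%) and media-only (0%) wells.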

[14] = Quantitative High-Throughput drug screen in 47 multiple myeloma cell lines against the NCATS MIPE library collection: KMS12PE_JCRB cell viability assay (AID 1918972); further: nearly all actives have a fitted effect of over 30% in size; further: potency means the concentration at half of the fitted maximal effect
In short: as §4

[15] = Quantitative High-Throughput drug screen in 47 multiple myeloma cell lines against the NCATS MIPE library collection: KMS20_JCRB cell viability assay (AID 1918973); further: nearly all actives have a fitted effect of over 45% in size; further: potency means the concentration at half of the fitted maximal effect
In short: as §1

[16] = Quantitative High-Throughput drug screen in 47 multiple myeloma cell lines against the NCATS MIPE library collection: KMS21BM_JCRB cell viability assay (AID 1918974); settings: ATP luminescence, 48 h; viability: at 45.8 µM (top of the series); further: potency means the concentration at half of the fitted maximal effect
In short: as §1

[17] = Quantitative High-Throughput drug screen in 47 multiple myeloma cell lines against the NCATS MIPE library collection: KMS26_JCRB cell viability assay (AID 1918975); further: nearly all actives have a fitted effect of over 45% in size; further: potency means the concentration at half of the fitted maximal effect
In short: as §5

[18] = Quantitative High-Throughput drug screen in 47 multiple myeloma cell lines against the NCATS MIPE library collection: AMO1_DSMZ cell viability assay (AID 1918927; further: nearly all actives have a fitted effect of over 30% in size; further: potency means the concentration at half of the fitted maximal effect)
In short: as §1

[19] = Quantitative High-Throughput drug screen in 47 multiple myeloma cell lines against the NCATS MIPE library collection: KMM1_JCRB cell viability assay (AID 1918960); further: nearly all actives have a fitted effect of over 30% in size; further: potency means the concentration at half of the fitted maximal effect
In short: as §2

[20] = Quantitative High-Throughput drug screen in 47 multiple myeloma cell lines against the NCATS MIPE library collection: JIM3_ECACC cell viability assay (AID 1918963; further: nearly all actives have a fitted effect of over 35% in size)
In short: as §3

COCC1(CO)C(=O)C2CCN1CC2 (stereo not drawn)
active: Potency [1] 20.9 µM | Potency [2] 1.48 µM | Potency [3] 20900 nM | Potency [4] 23.5 µM | Potency [5] 3.72 µM | Potency [6] 7.43 µM | Potency [7] 6620 nM | Potency [8] 2.96 µM | Potency [9] 590 nM | Potency [10] 20.9 µM | Potency [11] 3.72 µM | Potency [12] 4.18 µM | Potency [13] 7.43 µM | Potency [14] 9.35 µM | Potency [15] 296 nM | Potency [16] 4.18 µM | Potency [17] 0.662 µM

COC(=O)[C@@H](N)CCCN=C(N)N[N+](=O)[O-]
inactive: Potency [1] | Potency [18] | Potency [2] | Potency [3] | Potency [4] | Potency [19] | Potency [20] | Potency [7] | Potency [10] | Potency [12] | Potency [14]

C#CC1(O)CCC2C3CCC4=CC(=O)CCC4(C)C3CCC21C (stereo not drawn)
inactive: Potency [1] | Potency [18] | Potency [2] | Potency [3] | Potency [4] | Potency [6] | Potency [8] | Potency [10] | Potency [11] | Potency [12] | Potency [14] | Potency [15]
active: Potency [13] 4.18 µM

CN1[C@H]2CC(O)C[C@H]1[C@H]1O[C@H]12 (stereo partly drawn)
inactive: Potency [18] | Potency [3] | Potency [4] | Potency [19] | Potency [12] | Potency [14]
active: Potency [1] 20.9 µM | Potency [2] 20.9 µM | Potency [6] 14.8 µM | Potency [8] 8.33 µM | Potency [9] 18700 nM | Potency [10] 16.6 µM | Potency [11] 5.9 µM | Potency [13] 18.7 µM | Potency [15] 11800 nM | Potency [17] 16.6 µM

CC(=Cc1csc(C)n1)[C@@H]1C[C@H]2O[C@]2(C)CCC[C@H](C)[C@@H](O)[C@@H](C)C(=O)C(C)(C)[C@@H](O)CC(=O)O1
active: Potency [18] 1 nM | Potency [19] 1 nM | viability [16] 80.2%
inactive: Potency [1] | Potency [2] | Potency [3] | Potency [6] | Potency [8] | Potency [9] | Potency [10] | Potency [11] | Potency [13]

CC(=Cc1csc(C)n1)[C@@H]1C[C@H]2O[C@@H]2CCC[C@H](C)[C@@H](O)[C@@H](C)C(=O)C(C)(C)[C@@H](O)CC(=O)O1
active: Potency [18] 1 nM | Potency [3] 1 nM | Potency [7] 1 nM | Potency [9] 264 nM
inactive: Potency [1] | Potency [2] | Potency [20] | Potency [8] | Potency [10] | Potency [11] | Potency [13] | Potency [17]

C1=C2CCCN[C@H]2[C@@H]2C[C@H]1[C@@H]1CCCCN1C2
inactive: Potency [1] | Potency [18] | Potency [4] | Potency [19] | Potency [5] | Potency [6] | Potency [20] | Potency [9] | Potency [10] | Potency [11] | Potency [12] | Potency [14] | Potency [17]

Cc1ccccc1-n1c(Cn2ncc3c(N)ncnc32)nc2cccc(C)c2c1=O
active: Potency [1] 16.6 µM | Potency [18] 148 nM | Potency [2] 4.69 µM | Potency [3] 118 nM | Potency [4] 0.0372 µM | Potency [19] 372 nM | Potency [6] 0.332 µM | Potency [7] 66.2 nM | Potency [8] 0.235 µM | Potency [11] 0.264 µM | Potency [12] 0.0235 µM | Potency [13] 7.43 µM | Potency [14] 0.148 µM | Potency [15] 132 nM
inactive: Potency [9]

NC1CC1c1ccccc1 (stereo not drawn)
inactive: Potency [1] | Potency [18] | Potency [3] | Potency [4] | Potency [6] | Potency [20] | Potency [8] | Potency [10] | Potency [11] | Potency [12] | Potency [13] | Potency [14] | Potency [15] | Potency [17]
